Test results as given in PubChem BioAssay AID1159580 (chemical genetic matrix, 2015).
Among all 5,500 compounds or so, about 2,000 (36%) were called active. Another 18% or so got no clear call; they are omitted. Cut-off read from the data, not from the text of the source: active = normalized growth mostly below about 0.91 (no sharp cut-off); inconclusive = no clear call, values can overlap the other calls; inactive = mostly above about 0.92. The list shows a part of the results.

Assay: chemical genetic growth profiling, strain panel (AID 1159580);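 note: tested at 20 µM; growth read once vehicle control cultures reached saturation at 30 °C; 1 = growth at the plate median or of vehicle wells; lower values mean less growth of the strain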
Conditions: S. cerevisiae deletion strains, growth OD
[1] = locus YAR019C, strain CDC15, stronger effect = lower value
[2] = locus YBL105C, strain PKC1, stronger effect = lower value
[3] = locus YBR135W, strain CKS1, stronger effect = lower value
[4] = locus YBR136W, strain MEC1, stronger effect = lower value
[5] = locus YBR160W, strain CDC28, stronger effect = lower value
[6] = locus YDL017W, strain CDC7, stronger effect = lower value
[7] = locus YDL028C, strain MPS1, stronger effect = lower value
[8] = locus YDL101C, strain DUN1, stronger effect = lower value
[9] = locus YDL108W, strain KIN28, stronger effect = lower value
[10] = locus YDL132W, strain cdc53, stronger effect = lower value
[11] = locus YDL214C, strain PRR2, stronger effect = lower value
[12] = locus YDR052C, strain DBF4, stronger effect = lower value
[13] = locus YDR054C, strain cdc34, stronger effect = lower value
[14] = locus YDR226W, strain ADK1, stronger effect = lower value
[15] = locus YDR477W, strain SNF1, stronger effect = lower value
[16] = locus YER123W, strain YCK3, stronger effect = lower value
[17] = locus YER133W, strain GLC7, stronger effect = lower value
[18] = locus YFL009W, strain cdc4, stronger effect = lower value
[19] = locus YFL029C, strain CAK1, stronger effect = lower value
[20] = locus YFR003C, strain YPI1, stronger effect = lower value
[21] = locus YFR019W, strain FAB1, stronger effect = lower value
[22] = locus YFR028C, strain CDC14, stronger effect = lower value
[23] = locus YGR040W, strain KSS1, stronger effect = lower value
[24] = locus YGR052W, strain FMP48, stronger effect = lower value
[25] = locus YGR092W, strain DBF2, stronger effect = lower value
[26] = locus YHR030C, strain SLT2, stronger effect = lower value
[27] = locus YHR079C, strain IRE1, stronger effect = lower value
[28] = locus YHR082C, strain KSP1, stronger effect = lower value
[29] = locus YHR205W, strain SCH9, stronger effect = lower value
[30] = locus YIL147C, strain SLN1, stronger effect = lower value
[31] = locus YJL095W, strain BCK1, stronger effect = lower value
[32] = locus YJL128C, strain PBS2, stronger effect = lower value
[33] = locus YJL157C, strain FAR1, stronger effect = lower value
[34] = locus YJR016C, strain ILV3, stronger effect = lower value
[35] = locus YJR066W, strain TOR1 (second series), stronger effect = lower value
[36] = locus YJR066W, strain TOR1, stronger effect = lower value
[37] = locus YKL048C, strain ELM1, stronger effect = lower value
[38] = locus YKL067W, strain YNK1, stronger effect = lower value
[39] = locus YKL101W, strain HSL1, stronger effect = lower value
[40] = locus YKL193C, strain SDS22, stronger effect = lower value
[41] = locus YKL203C, strain TOR2, stronger effect = lower value
[42] = locus YLR113W, strain HOG1, stronger effect = lower value
[43] = locus YLR133W, strain CKI1, stronger effect = lower value
[44] = locus YLR403W, strain SFP1, stronger effect = lower value
[45] = locus YML070W, strain DAK1, stronger effect = lower value
[46] = locus YMR001C, strain CDC5, stronger effect = lower value
[47] = locus YMR205C, strain PFK2 (second series), stronger effect = lower value
[48] = locus YMR277W, strain FCP1, stronger effect = lower value
[49] = locus YNL006W, strain LST8, stronger effect = lower value
[50] = locus YNL020C, strain ARK1, stronger effect = lower value
[51] = locus YNL161W, strain CBK1, stronger effect = lower value
[52] = locus YNL183C, strain NPR1, stronger effect = lower value
[53] = locus YNL207W, strain RIO2, stronger effect = lower value
[54] = locus YNL222W, strain SSU72, stronger effect = lower value
[55] = locus YNL307C, strain MCK1 (second series), stronger effect = lower value
[56] = locus YOL078W, strain AVO1, stronger effect = lower value
[57] = locus YOL136C, strain PFK27, stronger effect = lower value
[58] = locus YOR061W, strain CKA2, stronger effect = lower value
[59] = locus YOR119C, strain RIO1, stronger effect = lower value
[60] = locus YOR231W, strain MKK1, stronger effect = lower value
[61] = locus YOR329C, strain SCD5, stronger effect = lower value
[62] = locus YPL031C, strain PHO85, stronger effect = lower value
[63] = locus YPL153C, strain RAD53, stronger effect = lower value
[64] = locus YPL204W, strain HRR25, stronger effect = lower value
[65] = locus YPL209C, strain IPL1, stronger effect = lower value
[66] = locus YPL256C, strain CLN2, stronger effect = lower value
[67] = locus YPR025C, strain CCL1, stronger effect = lower value
[68] = locus YPR106W, strain ISR1, stronger effect = lower value
[69] = locus YPR111W, strain DBF20, stronger effect = lower value
[70] = strain NNK1, stronger effect = lower value
[71] = strain TSCII, stronger effect = lower value

Measured: normalized growth

O=C1Nc2ccccc2/C1=C\c1c(Cl)cccc1Cl
inactive: [1] 0.966 | [2] 0.963 | [3] 0.973 | [4] 0.974 | [5] 0.972 | [6] 0.969 | [7] 0.975 | [8] 0.964 | [9] 0.974 | [10] 0.965 | [11] 0.951 | [12] 0.975 | [13] 0.958 | [14] 0.963 | [15] 0.939 | [16] 0.945 | [17] 0.945 | [18] 0.96 | [19] 0.961 | [20] 0.969 | [21] 0.976 | [22] 0.973 | [23] 0.945 | [24] 0.981 | [25] 0.909 | [26] 0.985 | [27] 0.901 | [28] 1.03 | [29] 0.918 | [30] 0.971 | [31] 0.894 | [32] 0.915 | [33] 0.946 | [34] 0.974 | [35] 0.95 | [36] 1.04 | [37] 0.944 | [38] 0.963 | [39] 0.938 | [40] 0.968 | [41] 1.01 | [43] 0.962 | [44] 0.928 | [45] 0.954 | [46] 0.968 | [47] 0.956 | [48] 0.965 | [49] 0.969 | [50] 0.941 | [51] 0.968 | [52] 0.989 | [53] 0.96 | [54] 0.967 | [55] 0.953 | [56] 0.963 | [57] 0.959 | [58] 0.959 | [59] 1.02 | [60] 0.953 | [61] 0.969 | [62] 0.939 | [63] 0.935 | [64] 0.926 | [65] 0.969 | [66] 0.905 | [67] 0.972 | [68] 0.954 | [69] 0.952 | [70] 0.946 | [71] 0.964
active: [42] 0.845

O=C1Nc2ccccc2/C1=C/c1ccc(Oc2ccccc2)nc1
active: [26] 0.615 | [42] 0.846 | [66] 0.859
inactive: [1] 0.965 | [2] 0.959 | [3] 0.957 | [4] 0.975 | [5] 0.962 | [6] 0.973 | [7] 0.966 | [8] 0.96 | [9] 0.967 | [10] 0.962 | [11] 0.866 | [12] 0.98 | [13] 0.948 | [14] 0.96 | [15] 0.874 | [16] 0.885 | [17] 0.898 | [18] 0.959 | [19] 0.975 | [20] 0.964 | [21] 0.95 | [22] 0.959 | [23] 0.892 | [24] 0.844 | [25] 0.803 | [27] 0.836 | [28] 0.82 | [29] 0.788 | [30] 0.947 | [31] 0.835 | [32] 0.877 | [33] 0.891 | [34] 0.967 | [35] 0.851 | [36] 0.775 | [37] 0.894 | [38] 0.857 | [39] 0.879 | [40] 0.959 | [41] 0.944 | [43] 0.86 | [44] 0.826 | [45] 0.915 | [46] 0.967 | [47] 0.889 | [48] 0.95 | [49] 0.975 | [50] 0.869 | [51] 0.976 | [52] 0.811 | [53] 0.962 | [54] 0.956 | [55] 0.843 | [56] 0.962 | [57] 0.897 | [58] 0.843 | [59] 0.867 | [60] 0.858 | [61] 0.967 | [62] 0.858 | [63] 0.845 | [64] 0.847 | [65] 0.971 | [67] 0.956 | [68] 0.957 | [69] 0.945 | [70] 0.971 | [71] 0.965

COc1cc(OC)c(/C=C2/C(=O)Nc3ccccc32)c(OC)c1
inactive: locus YAL013W, strain DEP1, stronger effect = lower value 1.01 | locus YAL040C, strain CLN3, stronger effect = lower value 0.983 | locus YCL061C, strain MRC1 (second series), stronger effect = lower value 1.01 | locus YDR150W, strain NUM1, stronger effect = lower value 1.01 | locus YDR363W, strain ESC2, stronger effect = lower value 0.984 | locus YER002W, strain NOP16, stronger effect = lower value 1.02 | locus YJR075W, strain HOC1, stronger effect = lower value 1.01 | locus YMR307W, strain GAS1, stronger effect = lower value 1.01 | locus YNL153C, strain GIM3, stronger effect = lower value 0.914 | locus YNL175C, strain NOP13, stronger effect = lower value 0.972 | locus YNL197C, strain WHI3, stronger effect = lower value 0.979 | locus YNL224C, strain SQS1, stronger effect = lower value 0.996 | locus YNL322C, strain KRE1, stronger effect = lower value 1 | locus YOR083W, strain WHI5 (second series), stronger effect = lower value 0.967

COc1ccc(/C=C2/C(=O)Nc3ccccc32)cc1
inactive: [4] 0.894 | [5] 0.899 | [7] 0.896 | [11] 0.84 | [13] 0.917 | [15] 0.762 | [16] 0.858 | [17] 0.777 | [19] 0.879 | [21] 0.887 | [23] 0.776 | [24] 0.836 | [25] 0.733 | [27] 0.686 | [28] 0.827 | [29] 0.577 | [31] 0.774 | [32] 0.839 | [33] 0.83 | [35] 0.692 | [36] 0.729 | [37] 0.887 | [38] 0.89 | [39] 0.906 | [41] 0.859 | [43] 0.845 | [45] 0.859 | [47] 0.866 | [50] 0.841 | [52] 0.821 | [54] 0.894 | [55] 0.873 | [57] 0.825 | [58] 0.861 | [59] 0.899 | [60] 0.877 | [62] 0.748 | [63] 0.788 | [64] 0.708 | [67] 0.912 | [69] 0.89
active: [1] 0.877 | [2] 0.884 | [3] 0.89 | [6] 0.893 | [8] 0.909 | [9] 0.892 | [10] 0.873 | [12] 0.898 | [14] 0.867 | [18] 0.868 | [20] 0.885 | [22] 0.871 | [26] 0.667 | [30] 0.892 | [34] 0.878 | [40] 0.877 | [42] 0.758 | [44] 0.652 | [46] 0.88 | [48] 0.867 | [49] 0.895 | [51] 0.874 | [53] 0.866 | [56] 0.879 | [61] 0.891 | [65] 0.894 | [66] 0.691 | [68] 0.892 | [70] 0.866 | [71] 0.863
